PubChem BioAssay AID492949 (National Center for Advancing Translational Sciences (NCATS), 2010)
Inconclusive results are not listed. Unmarked numbers belong to inactive results. Active and inactive are the calls of the source. Calls follow the shape of the dose curve; as a rule, active = well fitted activation curve with a large enough effect; inconclusive = small, poorly fitted or top-dose-only effect; inactive = no such curve, though single readings can be large or run the other way.

These compounds were tested against Relaxin receptor 1 (Homo sapiens) (UniProt Q9HBX9) (assay: qHTS Assay for Agonists of the Relaxin Receptor RXFP1: THP1 Hit Validation). Conditions: THP1-RXFP1 cells, cAMP TR-FRET, 30 min; series mostly up to 115 µM; activation: at the top concentration.
Chain of Relaxin receptor 1 (Homo sapiens) (Q9HBX9 whole entry, looked up): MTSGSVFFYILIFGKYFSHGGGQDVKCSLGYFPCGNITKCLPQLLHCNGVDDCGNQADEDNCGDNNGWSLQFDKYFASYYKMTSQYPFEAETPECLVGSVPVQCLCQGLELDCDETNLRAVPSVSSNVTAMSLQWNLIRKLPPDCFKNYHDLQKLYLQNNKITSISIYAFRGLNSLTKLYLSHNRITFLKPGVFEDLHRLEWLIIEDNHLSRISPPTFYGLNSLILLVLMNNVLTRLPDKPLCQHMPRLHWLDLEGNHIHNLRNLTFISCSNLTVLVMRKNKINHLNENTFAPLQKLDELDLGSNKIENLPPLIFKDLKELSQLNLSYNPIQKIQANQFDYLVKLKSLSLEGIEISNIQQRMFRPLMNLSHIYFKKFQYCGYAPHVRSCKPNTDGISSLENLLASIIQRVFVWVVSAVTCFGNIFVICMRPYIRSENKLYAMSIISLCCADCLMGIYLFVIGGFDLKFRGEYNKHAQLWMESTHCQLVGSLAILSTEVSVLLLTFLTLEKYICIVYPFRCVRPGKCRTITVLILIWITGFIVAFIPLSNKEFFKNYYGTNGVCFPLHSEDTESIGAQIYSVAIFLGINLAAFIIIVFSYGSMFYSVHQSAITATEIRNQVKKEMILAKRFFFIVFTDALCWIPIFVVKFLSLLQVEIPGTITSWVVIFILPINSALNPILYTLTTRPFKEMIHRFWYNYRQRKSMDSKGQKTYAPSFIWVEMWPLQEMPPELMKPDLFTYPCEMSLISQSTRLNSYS
How it was run: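 EC50s come from Hill-equation fits of data normalized between buffer (basal) and 29 nM porcine relaxin (100%). cAMP was measured by competitive TR-FRET in lysates of RXFP1-transfected THP1 cells after 30 min compound exposure, with Ro 20174 present.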
Also: nearly all actives have a fitted effect of over 60% in size.
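For activation in this document: 0% = buffer alone basal and 100% = 29 nM porcine relaxin.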
Potency is read from the fitted curve at half-maximal effect.

Compound	activation	Potency
O=C(Nc1ccccc1C(=O)NCc1ccco1)c1ccco1	2.17% [at 125 µM]	–
CC(C)c1ccccc1NC(=O)c1ccccc1NC(=O)C1CCCCC1	-0.0827% [at 125 µM]	–
Cc1cc(C)c(C(=O)CSc2n[nH]c(=O)n2C2CC2)cc1C	-3.41%	–
C=CCOc1c(Cl)cc(CNc2ccc(N(C)C)cc2)cc1OC	-13.2%	–
COc1cccc(CNC(=O)c2ccc(CS(=O)Cc3ccc(C)cc3)o2)c1 (stereo unspecified)	2.75% [at 43.1 µM]	–
CN(C)S(=O)(=O)c1cccc(COc2ncnc3c(Cl)cc(Cl)cc23)c1	–	5.49 µM (active)
CN(C)c1ccc2nc3c(=O)[nH]c(=O)nc-3n(CC(O)C(O)C(O)CO)c2c1 (stereo unspecified)	-8.95%	–
S=c1nc[nH]c2c1[nH]c1ccc(Cl)cc12	–	1.55 µM (active)
O=S(=O)(c1cccc(-c2cn3cccnc3n2)c1)N1CCOCC1	–	13.8 µM (active)
CCc1ccc(-c2nc3ccc(Br)cc3c(C(=O)O)c2C)s1	–	6.15 µM (active)
Cc1ccccc1NC(=O)CNc1ccccc1C(=O)NCc1ccco1	-1.83% [at 125 µM]	–
O=C(OCc1nc2ccsc2c(=O)[nH]1)c1cccc(S(=O)(=O)N2CCOCC2)c1	–	43.6 µM (active)
Cc1cccc(-c2nnc(SCC(=O)NC3CC3)n2C)c1	-35.5%	–
CCOC(=O)CNC(=O)CSc1nc2c(C)cccc2cc1CC	–	19.4 µM (active)
COc1ccc(CN2C(=O)c3cccnc3C2=O)cc1S(=O)(=O)NC1CCCCC1	–	19.5 µM (active)
Cc1cc(C)c(NC(=O)CS(=O)CC(=O)Nc2ccc(F)cc2F)c(C)c1 (stereo unspecified)	-5.33%	–
Cc1cccc(N2C(=O)C(O)=C(C(=O)c3cccs3)C2c2ccc(C(C)C)cc2)n1 (stereo unspecified)	-0.973%	–
Cc1cccc(NC(=O)c2ccccc2NC(=O)C2CCCCC2)c1C	4.61% [at 125 µM]	–
O=C(Nc1ccccc1C(=O)NC1CCCCC1)c1ccco1	3.46% [at 125 µM]	–
NC(=S)c1cc2ccc(O)cc2oc1=O	–	4.88 µM (active)
O=C(O)c1cc(-c2ccco2)nc2ccc(Br)cc12	–	19.4 µM (active)
